Out of some 73,000 compounds screened, about 2,500 (3.4%) were called active. Another 7% or so got no clear call; they are omitted. Calls follow the shape of the dose curve; as a rule, active = well fitted inhibition curve with a large enough effect; inconclusive = small, poorly fitted or top-dose-only effect; inactive = no such curve, though single readings can be large or run the other way. What follows is part of a selection rich in actives, with near analogues and random picks from the rest. A call without a number means that no potency is given here.
biological target: 3-hydroxyacyl-CoA dehydrogenase type-2 (Homo sapiens) (UniProt Q99714); experiment: qHTS Assay for Inhibitors of HADH2 (Hydroxyacyl-Coenzyme A Dehydrogenase, Type II); conditions: recombinant HADH2, NADH fluorescence, beta-hydroxybutyryl-CoA; series mostly up to 57.1 µM; also: nearly all actives have a fitted effect of over 60% in size
Procedure, shortened: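 Buffer 100 mM Tris-HCl pH 9.0/0.01% Tween-20; HADH2 20 nM; NAD+ 1 mM; beta-hydroxybutyryl-CoA 90 uM (all final). 15 min cpd preincubation, RT.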
Potency is read from the fitted curve at half-maximal effect.

Sequence of 3-hydroxyacyl-CoA dehydrogenase type-2 (Homo sapiens) (Q99714 whole entry, looked up): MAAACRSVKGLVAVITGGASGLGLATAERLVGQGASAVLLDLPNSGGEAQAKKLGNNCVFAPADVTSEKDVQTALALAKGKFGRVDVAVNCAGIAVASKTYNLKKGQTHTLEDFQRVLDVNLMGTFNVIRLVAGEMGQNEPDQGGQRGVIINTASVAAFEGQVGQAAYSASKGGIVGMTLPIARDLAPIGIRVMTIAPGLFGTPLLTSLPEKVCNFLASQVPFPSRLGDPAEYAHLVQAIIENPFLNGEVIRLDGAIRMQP
Sequence of 3-hydroxyacyl-CoA dehydrogenase type-2 (Homo sapiens) (Q99714 whole entry, looked up): as above

Row | Structure (SMILES) | Potency | activity change, negative = inhibition
1 | CS(=O)(=O)N1CCN(C(=O)c2cc3ccccc3oc2=O)CC1 | inactive | 
2 | COc1ccccc1N1CCN(CCN2C(=O)c3ccccc3C(C)(C)C2=O)CC1 | inactive | 
3 | c1ccc2c(Nc3ccncc3)nc(-c3ccoc3)nc2c1 | inactive | 
4 | Cc1ccc(OCC(=O)Nc2ccc(-c3nnc(-c4ccco4)o3)cc2)cc1 | inactive | 
5 | O=C(c1ccccc1)N1CCN(C(=O)N2CCCCC2)CC1 | inactive | 
6 | CCCCc1cc(=O)oc2cc(C)cc(OCc3nn[nH]n3)c12 | 25.1 µM (active) | 
7 | CCC(=O)Nc1sc(C(=O)N2CCCCC2)c(C)c1C#N | inactive | 
8 | CCN(CC)CCCCn1c(-c2ccccc2)nc2c(N3CCOCC3)nc(C)nc21 | inactive | 
9 | C=CCOC(=O)COCCC(C)C | inactive | 
10 | COC(=O)[C@@]1(Cc2ccccc2)[C@H]2c3cc(C(=O)N4CCCC4)n(Cc4ccc(C)o4)c3C[C@H]2CN1C(=O)c1ccccc1 | inactive | 
11 | COc1ccc(C(=O)n2nc(-c3ccc(Cl)cc3)nc2N)cc1OC | inactive | 
12 | O=C(NCc1ccc2c(c1)OCO2)c1ccc2c(c1)C(=O)N(CC1CCCO1)C2=O (centres undefined) | inactive | 
13 | C[C@@H]1C[C@H]2[C@@H]3C[C@H](F)C4=CC(=O)C=C[C@@]4(C)[C@]3(F)[C@H](O)C[C@]2(C)[C@@]1(O)C(=O)CO | inactive | 
14 | CCCCC(=O)Nc1ccc2c(c1)OCCO2 | inactive | 
15 | CCS(=O)(=O)N(C)[C@@H]1c2cc(C#N)ccc2OC(C)(C)[C@H]1O | inactive | 
16 | Oc1ccc(O)c2c(O)cccc12 | 1.26 µM (active) | 
17 | Cc1ccc(OCC(=O)Nc2ccc(-c3nc4ncccc4o3)cc2)cc1 | inactive | 
18 | CC[C@@H]1Cc2cc(O)ccc2C2=C1c1ccc(O)cc1C[C@H]2CC | 25.1 µM (active) | 
19 | COC(=O)NC(c1ccccc1)[C@]1(C(C)=O)CCCC1=O (some centres undefined) |  | 4.66% [at 11.4 µM] (inactive)
20 | O=C(CCOc1ccccc1)NCc1ccccc1 | inactive | 
21 | CS(=O)(=O)N1CCC2(CC1)CN(Cc1ccccc1)C2 | inactive | 
22 | O=C(NCc1ccco1)c1nc2ncccn2n1 | inactive | 

Row | Structure (SMILES) | Potency | activity change, negative = inhibition
23 | NS(=O)(=O)c1ccc(CCNC(=O)Nc2ccc(Cl)cc2)cc1 |  | 16% [at 11.4 µM] (inactive)
24 | CC(N)=NCc1cccc(CN)c1 | inactive | 
25 | CCCOc1ccc(C2c3c(oc4cc(C)c(C)cc4c3=O)C(=O)N2CCCN2CCOCC2)cc1 (centres undefined) | inactive | 
26 | CC(=O)Nc1ccc(-c2cn3cccnc3n2)cc1 | 15.8 µM (active) | 
27 | N#CC1=C(N)Oc2cc(O)ccc2C1C1CCCCC1 (centres undefined) | inactive | 
28 | CC(C)NC(=O)N1CC[C@@]2(CCCN(C(=O)c3cccn3C)C2)C1 | inactive | 
29 | Cc1nc2cnc(N3CCNCC3)nc2n(Cc2ccc(F)cc2)c1=O | inactive | 
30 | c1ccc(-c2cn3cccnc3n2)cc1 | 12.6 µM (active) | 
31 | CN(c1ccccc1)c1ccc(/C=c2\s/c(=C(/C#N)C(=O)C(C)(C)C)n(Cc3ccco3)c2=O)cc1 | inactive | 
32 | COC(=O)[C@@H]1[C@H]2C[C@H]3c4[nH]c5cc(OC)ccc5c4CCN3C[C@@H]2C[C@@H](OC(=O)c2cc(OC)c(OC)c(OC)c2)[C@@H]1OC | inactive | 
33 | CCCc1[nH]nc2c1C(C1CC=CCC1)C(C#N)=C(N)O2 (centres undefined) | inactive | 
34 | COc1ccc(-c2nc3cnc(OC)nc3n(Cc3ccc(F)cc3)c2=O)cc1 | inactive | 
35 | CCCN(C/C=C\I)[C@@H]1CCc2cccc(O)c2C1 | inactive | 
36 | C=CC(=O)c1ccc2ccccc2c1 | 20 µM (active) | 
37 | CCOC(=O)c1cc2n(c1N)-c1ccccc1C2=O | inactive | 
38 | CC(=O)N1CCC2(CCCN(Cc3ccccc3)C2)CC1 | inactive | 
39 | O=C(CSC1=Nc2ccccc2C2=NC(c3ccccc3)C(=O)N12)NCC1CCCO1 (centres undefined) | 31.6 µM (active) | 
40 | COc1ccc(C(=O)Nc2nncs2)c(OC)c1 | inactive | 
41 | O=C(Nc1cc(N2CCOCC2)ncn1)NC1(C(F)(F)F)Oc2ccc(Cl)cc2O1 (centres undefined) | 3.16 µM (active) | 
42 | CC(=NCc1ccco1)C1=C(O)c2ccccc2C1=O | inactive | 
43 | N#Cc1cccc(-c2nc3cnc(N4CCNCC4)nc3n(C3CC3)c2=O)c1 | inactive | 
44 | O=C(O)c1c(Br)c(Br)c(Br)c(Br)c1C1c2ccc(O)cc2Oc2cc(O)ccc21 | 1.58 µM (active) | 

Row | Structure (SMILES) | Potency | activity change, negative = inhibition
45 | CN1C(=O)c2ccc(NC(=O)C3CCCCC3)cc2C1=O | inactive | 
46 | Cc1csc(NC(=O)NC2(C(F)(F)F)Oc3ccccc3O2)n1 | 2 µM (active) | 
47 | CCOc1cc(C2C(C(=O)OC)=CN(C3CCCC3)C=C2C(=O)OC)cc(Br)c1O | inactive | 
48 | CCCC[C@@H]1C[C@H]1C(NC(=O)c1ccco1)c1ccc(C(=O)OC)cc1 (some centres undefined) | inactive | 
49 | CC(=O)c1c(N2CCOCC2)nc(=S)n(-c2cc(C)ccc2C)c1C | inactive | 
50 | Cc1nc2cnc(N3CCN(C)CC3)nc2n(CCC#N)c1=O | inactive | 
51 | Cc1c2c(nc3ccccc13)-c1cccc(=O)n1C2 | inactive | 
52 | Cc1ccc2oc(=O)ccc2c1 | inactive | 
53 | CC(=O)Oc1cccc(N2C(=O)CC(Nc3ccc(N4CCOCC4)cc3)C2=O)c1 (centres undefined) | 15.8 µM (active) | 
54 | COc1ccc(OC)c(C(=O)CSc2nnc(-c3cccs3)o2)c1 | 25.1 µM (active) | 
55 | CCCc1[nH]nc2c1C(c1ccc(OC(=O)c3ccco3)cc1)C(C#N)=C(N)O2 (centres undefined) | inactive | 
56 | CC1CCCCN1CCCNC(=O)c1ccc(-n2c(=O)c(=O)[nH]c3ccccc32)cc1 (centres undefined) | inactive | 
57 | CS(=O)(=O)N1CCC2(CC1)CN(Cc1cc(C(F)(F)F)cc(C(F)(F)F)c1)C2 | inactive | 
58 | C=CC(=O)OCCOCCOCCOCCOC(=O)C=C | inactive | 
59 | COC(=O)C1=CN(C)C=C(C(=O)OC)C1c1ccc(Cl)cc1Cl | inactive | 
60 | C=CC(=C)CCC=C(C)C | inactive | 
61 | O=C(CSc1nnc(-c2ccc(NS(=O)(=O)c3ccccc3)cc2)o1)NCC1CCCO1 (centres undefined) | inactive | 
62 | COc1ccc(CNc2ncnc3ccc(-c4cccnc4)cc23)c(OC)c1 | inactive | 
63 | CCOC(=O)CCc1c(C)c2ccc(OCc3nn[nH]n3)c(C)c2oc1=O | 25.1 µM (active) | 
64 | COC(=O)c1ccc(C(NC(=O)OCc2ccccc2)/C(C)=C/[C@@H](C)C(=O)NCc2cc(C)on2)cc1 (some centres undefined) | inactive | 

Source: PubChem BioAssay AID886 (National Center for Advancing Translational Sciences (NCATS), 2007)
